# L3MBTL1 inh: inhibitors of human L3MBTL1; Q9Y468; AlphaScreen L3MBTL1–H3K9me1 peptide binding; Potency, µM (series often up to 57.1 µM), without a hit: at the highest dose activity, negative = inhibition, actives largely listed as inhibitors; actives 0.66% (n = 230,000); further: on the % scale 0 is the no-effect control and ±100 the full control effect; nearly all actives have a fitted effect of over 60% in size
# Target sequence (Q9Y468 whole entry, looked up): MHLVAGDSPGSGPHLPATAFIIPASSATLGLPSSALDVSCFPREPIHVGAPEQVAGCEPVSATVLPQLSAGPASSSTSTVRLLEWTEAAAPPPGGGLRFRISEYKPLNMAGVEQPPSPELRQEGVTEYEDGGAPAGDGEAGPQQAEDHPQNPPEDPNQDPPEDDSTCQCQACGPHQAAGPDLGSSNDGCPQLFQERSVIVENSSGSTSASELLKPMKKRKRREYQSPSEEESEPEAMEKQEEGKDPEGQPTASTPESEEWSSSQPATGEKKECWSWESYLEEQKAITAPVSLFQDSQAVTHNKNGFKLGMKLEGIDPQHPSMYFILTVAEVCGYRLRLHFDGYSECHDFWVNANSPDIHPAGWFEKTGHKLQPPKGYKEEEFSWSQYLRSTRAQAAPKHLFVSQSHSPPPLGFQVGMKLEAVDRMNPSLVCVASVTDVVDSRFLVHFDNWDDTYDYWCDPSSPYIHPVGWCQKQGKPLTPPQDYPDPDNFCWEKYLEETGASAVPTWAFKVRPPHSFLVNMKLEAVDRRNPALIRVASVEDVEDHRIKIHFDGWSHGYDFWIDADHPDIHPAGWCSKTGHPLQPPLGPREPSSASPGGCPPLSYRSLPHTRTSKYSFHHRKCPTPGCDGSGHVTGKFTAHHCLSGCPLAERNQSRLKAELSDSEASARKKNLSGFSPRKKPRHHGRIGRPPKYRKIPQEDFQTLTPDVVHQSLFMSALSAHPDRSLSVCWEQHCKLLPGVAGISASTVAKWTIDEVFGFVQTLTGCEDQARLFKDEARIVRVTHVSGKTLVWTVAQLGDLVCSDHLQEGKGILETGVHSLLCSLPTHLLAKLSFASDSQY
#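 First, the protein-peptide complex forms for 30 min at room temperature (L3MBTL1 50 nM, biotinylated H3K9me1 peptide 75 nM). Next, compounds are pin-transferred and incubated 30 min. Finally, AlphaScreen beads are added and read after 30 min.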
# G9a inh: blocks human histone lysine methyltransferase G9a; G9a H3K9 monomethylation, AlphaScreen, 2 h; Potency, µM (doses to about 102 µM), for inactives: at the highest dose activity, negative = inhibition, usual class: inhibitors; actives 8.8% (n = 350,000); AID 504332; further: on the % scale 0 is the no-effect control and ±100 the full control effect; nearly all actives have a fitted effect of over 75% in size
#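 Chemiluminescent proximity detection of H3K9 monomethylation, read after 10 min bead incubation in the dark. Reaction: 20 nM G9a, 500 nM biotin-H3K9 peptide, 20 uM SAM cofactor, 2 h, room temperature, following 15 min enzyme-compound preincubation.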
# JMJD2A Tudor inh: blocks the human JMJD2A Tudor domain; actives 4.4% (n = 390,000); Potency, µM (highest dose often 114 µM), for the others: at the top dose activity change, negative = inhibition, hits mostly inhibitors; O75164; AlphaScreen JMJD2A-Tudor / H3K4me3 peptide binding; further: on the % scale 0 is the no-effect control and ±100 the full control effect; nearly all actives have a fitted effect of over 50% in size
# HP1b chromo inh: HP1-beta chromodomain-methylated histone interaction inhibition; AlphaScreen HP1-beta / biotin-H3K9me3 peptide binding; Potency, µM (highest dose often 114 µM), inactives show at the top dose activity change, negative = inhibition, usual class: inhibitors; P83916; actives 0.56% (n = 390,000); further: nearly all actives have a fitted effect of over 70% in size
#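 Compound inhibition of the preformed complex between 50 nM HP1-beta and 50 nM biotinylated H3K9me3 peptide was read by AlphaScreen. Buffer was PBS pH 7.4 with 0.01% Tween-20. Incubations ran 30 min at room temperature, with 10 ug/mL donor/acceptor beads.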
# BAZ2B inh: BAZ2B (human) inhibition | AID 504333 | Q9UIF8 | AlphaScreen BAZ2B-H3K14Ac peptide displacement | Potency, µM (doses to about 114 µM), for the others: top-dose activity change, negative = inhibition, usual class: inhibitors | actives 4.4% (n = 360,000); further: on the % scale 0 is the no-effect control and ±100 the full control effect; nearly all actives have a fitted effect of over 60% in size
#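 In this displacement format the biotinylated H3(5-23) peptide acetylated at Lys14 serves as ligand at 50 nM, with BAZ2B at 50 nM in PBS pH 7.4 containing 0.01% Tween-20. Donor and acceptor beads are 10 ug/mL final.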
# The depositor's hits bear a star; u = inconclusive; x = no result shown; ! = not confirmed by another sample; [ ] = remark or other dose. This is a sample that favours compounds with a hit; in the whole collection about 11% have one here. The call rests on the fitted dose curve; in most records, active means well fitted inhibition curve with a large enough effect; inconclusive means small, poorly fitted or top-dose-only effect; inactive means no such curve, though single readings can be large or run the other way. Potency means the concentration at half of the fitted maximal effect.
SMILES,L3MBTL1 inh,G9a inh,JMJD2A Tudor inh,HP1b chromo inh,BAZ2B inh
C#CCOCCOCCOCCNc1nc(N2CCN(C(=O)C([C@@H](C)CC)n3cc(C(N)CC(C)C)nn3)CC2)nc(N2CCN(C(=O)[C@H](CCC(=O)O)n3cc(C(N)[C@H](C)CC)nn3)CC2)n1 (some centres not stated),0.2%,-104.7%[59 µM],70.8µM*,31.8%,u
CC1C(=O)N(S(=O)(=O)c2ccc([N+](=O)[O-])cc2)[C@H]1c1ccc2ccccc2c1 (some centres not stated),x,x,-20.0%,-0.1%,x
Cc1ccc(C(=O)Nc2cc(-c3cn4cccnc4n3)ccc2C)cc1C,x,u,u,29.4%,-8.9%
COc1ccc(CN2CCN(c3ncnc4scc(-c5ccc(F)cc5)c34)CC2)cc1,x,14.9%[2.33 µM],u,u,u
COc1ccc(N(C(=O)c2ccccc2F)S(=O)(=O)c2ccc3c(c2)n(C)c(=O)n3C)cc1,x,-1.2%[59 µM],-14.8%,28.1%,-2.6%
CN1CCS/C1=C\C=C1/SC(=S)N(CC(=O)O)C1=O,-11.1%,39.8µM*,-29.4%,17.6%,u
Cc1ccc(S(=O)(=O)/N=C/c2c(O)ccc3ccccc23)cc1,-6.8%,3.98µM*,u,-10.3%,-9.0%
O=C(CSc1nc2ccccc2c(=O)n1Cc1ccco1)N1CCN(c2ccccc2)CC1,-4.1%,14.1µM*,-4.4%,u,u
COc1ccc(C(c2c(O)nc(SC)n(C)c2=O)c2c(O)nc(SC)n(C)c2=O)cc1O,15.6%,15.8µM*,-4.1%,46.6%,-15.2%
COc1ccccc1C(CC(=O)Nc1nccs1)c1ccco1 (configuration not stated),-2.5%,-20.5%[59 µM],u,10.2%,-36.8%
Cc1ccc(CCC(=O)Nc2ccc(C#N)cc2)o1,x,39.8µM*,-2.7%,33.2%,-38.3%
Clc1ccc(OCCn2cnc(Cl)c2Cl)cc1,-13.0%,50.1µM*,-30.7%,u,u
COc1cc(/C=C2/C(=O)ON=C2c2ccccc2)ccc1O,-6.8%,u,-28.8%,-17.1%,50.1µM*
CN(C(=O)CSc1nc2ccc(NC(=O)c3ccc(F)cc3)cc2s1)c1ccccc1,x,11.7%[59 µM],-25.2%,14.2%,-26.0%
Cc1c(Cl)ccc2sc(N3CCN(C(=O)C4CC4)CC3)nc12,x,6.8%[59 µM],3.9%,34.9%,5.5%
CCOc1ccccc1CNC(=O)c1cc2oc3ccccc3c2n1C,x,-5.0%[59 µM],u,-8.3%,-29.5%
Cn1c(-c2ccccc2)cnc1SCC(=O)N1CCCc2ccccc21,-7.5%,u,u,u,44.7µM*
O=C(CNCCc1ccc(F)cc1)Nc1cc(F)ccc1F,x,u,28.2µM*,-5.9%,20µM*
CC(=O)c1ccc(N=Nc2ccc(N)cc2)cc1,-30.0%,x,u,-16.8%,u
O=C(O)c1cccc(Nc2nc3ccccc3nc2NS(=O)(=O)c2cccs2)c1,x,44.7µM*,-15.4%,36.6%,-5.2%[57.1 µM]
O=C(NNS(=O)(=O)c1ccccc1)c1cccc(F)c1,-1.6%[2.29 µM],7.8%[0.501 µM],7.8%,45.9%,56.2µM*
CCC(CC)C(=O)Nc1nnc(S(=O)(=O)N2c3ccccc3CC2C)s1 (configuration not stated),5.3%,-9.3%,50.1µM*!,42.0%,25.1µM*!
CC(=O)N1CCN(C(=O)CC2OC(=O)c3ccccc32)CC1 (configuration not stated),-6.5%,39.8µM*,-26.2%,-13.1%,u
Nn1c(SCC(=O)Nc2ccc(OC(F)F)cc2)nnc(Cc2ccccc2)c1=O,7.7%,-3.6%,-6.9%,28.4%,3.0%
O=C(CCSc1ccccc1)Nc1nccs1,x,-3.8%[59 µM],-10.8%,11.5%,-20.7%
COc1ccc2c(c1)c1c(c(=O)n(CCc3ccccc3)c(=O)n1Cc1cccc(F)c1)n2C,x,4.0%[59 µM],9.7%,39.3%,5.3%

# Screening results: PubChem, National Center for Advancing Translational Sciences (NCATS)
